PubChem BioAssay (Tox21)
Results filed as inconclusive are left out. Calls of active or inactive are those of the source. Unless noted, the call rests on the fitted dose curve.

Columns and labels:
[1] = Nuclear factor erythroid 2-related factor 2/antioxidant responsive element (Nrf2/ARE) small molecule agonists: qHTS cell viability counter screen in human keratinocytes (AID 1919968; active means well fitted curve in the direction sought with a large enough effect in the repeat runs; an effect the other way counts as inactive or inconclusive; further: nearly all actives have a fitted effect of over 55% in size)
Procedure, shortened: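 KeratinoSens cells (HaCaT keratinocytes stably carrying an ARE-luciferase reporter) were seeded at 1,500 cells/well and rested 5 h at 37 C/5% CO2. They were then exposed to compounds in DMSO for 23 h. Viability was read by CellTiter-Fluor fluorescence after 1 h.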

[2] = Nuclear factor erythroid 2-related factor 2/antioxidant responsive element (Nrf2/ARE) small molecule agonists: luciferase reporter gene qHTS assay in human keratinocytes (AID 1919969); further: nearly all actives have a fitted effect of over 35% in size
[3] = target: Gonadotropin-releasing hormone receptor (Homo sapiens) (UniProt P30968); experiment: Human gonadotropin-releasing hormone receptor (GnRHR) small molecule agonists, calcium flux assay in GnRHR-HEK293 cells (AID 1920063); further: nearly all actives have a fitted effect of over 35% in size
Procedure, shortened: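 HEK293 cells stably expressing human GnRHR were plated 18 h at 37 °C, loaded with calcium dye 1 h at 37 °C, then given compound in agonist mode; fluorescence (Ex/Em 480/540) read kinetically for 3 min at 1 s intervals.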

[4] = target: KiSS-1 receptor (Homo sapiens) (UniProt Q969F8); experiment: Human kisspeptin (KISS1R) small molecule agonists, calcium flux assay in KISS1R-HEK293 cells (AID 1920064; active means well fitted curve in the direction sought with a large enough effect in the repeat runs; an effect the other way counts as inactive or inconclusive)
Procedure, shortened: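 HEK293 cells stably expressing human KISS1R were plated 18 h at 37 °C, loaded with calcium dye for 1 h at 37 °C, then given compound by pin tool. Fluorescence (Ex/Em 480/540) was read kinetically for 3 min.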

[5] = G protein-coupled receptor (GPCR) small molecule agonists, calcium flux assay: HEK293 wild type cell line counter screen (AID 1920065)
Procedure, shortened: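 Cells were plated and cultured 18 h at 37 C/5% CO2, then loaded with calcium dye for 1 h at 37 C. Compounds in DMSO were pin-transferred in agonist mode, and fluorescence (Ex/Em 480/540) was read kinetically for 3 min at 1 s intervals.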

[6] = p53 small molecule agonists, cell-based qHTS assay with human liver microsomes (AID 1963577);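 further: p53 response element beta-lactamase reporter cells with liver microsomes plus NADPH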
Procedure, shortened: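 Reporter activation was measured by LiveBLAzer fluorescence intensity in p53RE-bla cells, which had been exposed to compounds for 16 h at 37 C alongside 0.5 mg/mL human liver microsomes and 0.5 mg/mL NADPH (final concentrations).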

[7] = p53 small molecule agonists, cell-based qHTS assay with rat liver microsomes (AID 1963578)
Procedure, shortened: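 Compound in DMSO added to p53RE-bla cells 5 h post-plating; rat microsomes/NADPH 0.5 mg/mL final; 16 h, 37 C; LiveBLAzer 2 h RT.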

[8] = p53 small molecule agonists, cell-based qHTS assay with rat liver microsomes: qHTS cell viability counter screen (AID 1963580); further: nearly all actives have a fitted effect of over 45% in size
Procedure, shortened: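 p53RE-bla HCT-116 cells were exposed 16 h at 37 C to compounds with rat liver microsomes (0.5 mg/mL) and NADPH (0.5 mg/mL). Viability was measured in the same wells as ATP content by CellTiter-Glo luminescence.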

[9] = p53 small molecule agonists, cell-based qHTS assay: qHTS cell viability counter screen (AID 1963581); further: nearly all actives have a fitted effect of over 45% in size
Procedure, shortened: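 p53RE-bla HCT-116 cells were exposed to compounds for 16 h at 37 C; after the beta-lactamase FRET read in the same wells, CellTiter-Glo was added and luminescence (intracellular ATP) read after 30 min at room temperature.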

[10] = p53 small molecule agonists, cell-based qHTS assay (AID 1963582; active means well fitted activation curve with a large enough effect in the signal ratio in the repeat runs, not every such curve was filed as active; the % refers to the signal ratio)
Procedure, shortened: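 p53RE-bla beta-lactamase reporter cells rested 5 h at 37 C/5% CO2, then received compounds in DMSO by pin transfer and were incubated 16 h at 37 C. LiveBLAzer B/G FRET substrate was loaded for 2 h at room temperature before fluorescence reading.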

[11] = target: 5-hydroxytryptamine receptor 2A (Homo sapiens) (UniProt P28223); experiment: 5-hydroxytryptamine receptor 2A (HTR2A) small molecule agonists, cell-based qHTS assay (AID 1963587); further: nearly all actives have a fitted effect of over 30% in size
Procedure, shortened: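 CHO cells stably expressing human HTR2A, plated 18 h, loaded with calcium dye 1 h at 37 C. Agonist mode: compounds added and intracellular calcium fluorescence recorded kinetically for 2 min at 1 sec intervals.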

[12] = target: Muscarinic acetylcholine receptor M1 (Homo sapiens) (UniProt P11229); experiment: Cholinergic receptor muscarinic 1 (CHRM1) small molecule antagonists, cell-based qHTS assay (AID 1963588); further: nearly all actives have a fitted effect of over 40% in size; further: potency means the concentration at half of the fitted maximal effect
Procedure, shortened: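 CHRM1-CHO calcium-flux assay, antagonist mode. Cells were seeded 18 h, dye-loaded 1 h at 37 C and given compound for 5 min at RT, then acetylcholine was added at 50nM. FDSS fluorescence was read 3 min; 15 concentrations, three runs.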

[13] = cAMP Responsive Elements (CRE) small molecule agonists, cell-based qHTS assay (AID 1963590)
Procedure, shortened: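 CRE-bla HEK 293T cells in DMEM with 10% dialyzed FBS, NEAA, pyruvate and 25 mM HEPES were plated 18 h at 37 C/5% CO2, then exposed to compounds in DMSO for 3 h before LiveBLAzer B/G FRET substrate addition.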

[14] = cAMP Responsive Elements (CRE) small molecule antagonists, cell-based qHTS assay (AID 1963591; active means well fitted inhibition curve with a large enough effect in the signal ratio in the repeat runs, not every such curve was filed as active; the % refers to the signal ratio)
Procedure, shortened: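 CRE-bla HEK293T cells were plated 18 h at 37 °C/5% CO2, pinned with compound in DMSO, then stimulated with NKH477 at 0.25 uM final for 3 h. LiveBLAzer B/G FRET substrate was added and plates incubated 2 h at room temperature.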

[15] = target: Beta-2 adrenergic receptor (Homo sapiens) (UniProt P07550); experiment: Adrenergic beta2 receptor (ADRB2) small molecule antagonists, cell-based qHTS assay (AID 1963592); further: series mostly up to about 92 µM; nearly all actives have a fitted effect of over 50% in size
Procedure, shortened: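 Cells (CHO, stable ADRB2 overexpression) incubated 18-20hr at 37C; compounds added from DMSO; agonist mix (1nM isoproterenol, 100uM IBMX, 25uM Ro-20-1724) added; 0.5hr RT; d2-cAMP and anti-cAMP-cryptate added; 1hr RT; 665/615 nm read.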

[16] = target: D(2) dopamine receptor (Homo sapiens) (UniProt P14416); experiment: Dopamine D2 receptor (DRD2) small molecule antagonists, cell-based qHTS assay (AID 1963595; active means well fitted inhibition curve with a large enough effect in the signal ratio in the repeat runs, with a control signal flat; the % refers to the signal ratio; further: potency means the concentration at half of the fitted maximal effect)
Procedure, shortened: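 HEK293 cells stably expressing DRD2 were preincubated with 0.1 mM Ro20-1724, then with compound for 10 min at room temperature. Cells were stimulated with 200 nM NKH477 plus 12 nM quinpirole for 30 min, and cAMP was read by HTRF.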

[17] = target: Muscarinic acetylcholine receptor M1 (Homo sapiens) (UniProt P11229); experiment: Cholinergic receptor muscarinic 1 (CHRM1) small molecule agonists, cell-based qHTS assay (AID 1963589); further: nearly all actives have a fitted effect of over 35% in size
Procedure, shortened: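 CHO cells stably expressing human CHRM1, seeded 18 h at 37 C/5% CO2, dye-loaded 1 h at 37 C, then given compound in agonist mode; intracellular calcium fluorescence read kinetically at 1 s intervals. Fifteen concentrations, three independent runs.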

[18] = target: D(2) dopamine receptor (Homo sapiens) (UniProt P14416); experiment: Dopamine D2 receptor (DRD2) small molecule agonists, cell-based qHTS assay (AID 1963594); further: nearly all actives have a fitted effect of over 35% in size
Procedure, shortened: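 HEK293 cells stably expressing human DRD2, pre-treated with PDE inhibitor Ro20-1724 (0.1 mM final) and compound 10 min at room temperature, then stimulated with NKH477 (200nM […]) for 30 min. cAMP read by HTRF (665/620 nm).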

[19] = target: Beta-2 adrenergic receptor (Homo sapiens) (UniProt P07550); experiment: Adrenergic beta2 receptor (ADRB2) small molecule agonists, cell-based qHTS assay (AID 1963593);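 further: CHO cells stably overexpressing human ADRB2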
Procedure, shortened: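 CHO cells stably over-expressing ADRB2 were plated overnight at 37C, then dosed with compounds plus a stimulation mix containing 100uM IBMX and 25uM Ro-20-1724 for 0.5hr at room temperature. cAMP was measured by HTRF competition, 1hr.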

[20] = target: 5-hydroxytryptamine receptor 2A (Homo sapiens) (UniProt P28223); experiment: 5-hydroxytryptamine receptor 2A (HTR2A) small molecule antagonists, cell-based qHTS assay (AID 1963586); further: nearly all actives have a fitted effect of over 45% in size; further: potency means the concentration at half of the fitted maximal effect
Procedure, shortened: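 Antagonist-mode intracellular calcium assay: DOI (4 nM) added after 5 min compound pre-incubation at room temperature to dye-loaded HTR2A-CHO cells. Fluorescence followed for 3 min, sampled every second.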
On the % scale 0 is the no-effect control and ±100 the full control effect.

Chain of Gonadotropin-releasing hormone receptor (Homo sapiens) (P30968 whole entry, looked up): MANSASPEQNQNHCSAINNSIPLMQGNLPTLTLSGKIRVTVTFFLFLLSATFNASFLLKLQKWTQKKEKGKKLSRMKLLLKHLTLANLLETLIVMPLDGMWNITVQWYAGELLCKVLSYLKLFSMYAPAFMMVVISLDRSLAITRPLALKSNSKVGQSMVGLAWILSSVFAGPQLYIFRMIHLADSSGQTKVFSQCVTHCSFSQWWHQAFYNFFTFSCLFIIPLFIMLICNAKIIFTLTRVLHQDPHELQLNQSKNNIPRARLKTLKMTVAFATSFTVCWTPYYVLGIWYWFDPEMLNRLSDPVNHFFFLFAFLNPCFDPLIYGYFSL
Chain of Muscarinic acetylcholine receptor M1 (Homo sapiens) (P11229 whole entry, looked up): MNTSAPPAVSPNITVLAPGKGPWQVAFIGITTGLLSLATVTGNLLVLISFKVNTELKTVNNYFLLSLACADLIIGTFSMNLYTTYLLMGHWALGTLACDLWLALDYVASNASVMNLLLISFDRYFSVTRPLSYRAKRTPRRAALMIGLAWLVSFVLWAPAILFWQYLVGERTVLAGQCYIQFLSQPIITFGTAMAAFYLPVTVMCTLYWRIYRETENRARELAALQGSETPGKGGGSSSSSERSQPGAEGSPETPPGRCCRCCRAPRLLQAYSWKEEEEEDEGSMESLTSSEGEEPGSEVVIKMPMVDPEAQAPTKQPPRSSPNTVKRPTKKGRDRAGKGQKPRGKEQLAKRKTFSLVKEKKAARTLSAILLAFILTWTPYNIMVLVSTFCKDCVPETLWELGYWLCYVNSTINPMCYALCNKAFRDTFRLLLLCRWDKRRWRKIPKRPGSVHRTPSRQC
Chain of Beta-2 adrenergic receptor (Homo sapiens) (P07550 whole entry, looked up): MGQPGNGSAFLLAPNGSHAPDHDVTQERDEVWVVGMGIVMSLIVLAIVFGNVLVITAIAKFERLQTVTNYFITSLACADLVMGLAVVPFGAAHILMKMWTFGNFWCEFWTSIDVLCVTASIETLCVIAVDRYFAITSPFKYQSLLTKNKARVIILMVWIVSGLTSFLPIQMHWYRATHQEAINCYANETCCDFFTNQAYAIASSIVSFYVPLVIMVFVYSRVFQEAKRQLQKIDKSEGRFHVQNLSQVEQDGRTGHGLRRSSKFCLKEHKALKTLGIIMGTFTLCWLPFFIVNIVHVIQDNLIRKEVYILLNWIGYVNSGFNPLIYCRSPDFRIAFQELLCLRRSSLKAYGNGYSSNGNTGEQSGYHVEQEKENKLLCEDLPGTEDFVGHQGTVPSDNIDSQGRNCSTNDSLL
Chain of KiSS-1 receptor (Homo sapiens) (Q969F8 whole entry, looked up): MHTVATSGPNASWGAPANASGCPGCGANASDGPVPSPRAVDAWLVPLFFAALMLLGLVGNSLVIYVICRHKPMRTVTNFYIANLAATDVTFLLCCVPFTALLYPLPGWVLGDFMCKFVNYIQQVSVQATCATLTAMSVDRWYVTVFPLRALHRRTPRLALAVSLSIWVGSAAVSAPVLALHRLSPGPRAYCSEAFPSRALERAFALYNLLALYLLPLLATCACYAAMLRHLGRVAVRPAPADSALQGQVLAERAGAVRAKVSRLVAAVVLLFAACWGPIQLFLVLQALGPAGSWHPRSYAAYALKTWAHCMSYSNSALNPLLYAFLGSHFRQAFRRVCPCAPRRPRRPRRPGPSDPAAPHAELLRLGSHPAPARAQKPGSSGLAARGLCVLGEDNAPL
Chain of D(2) dopamine receptor (Homo sapiens) (P14416 whole entry, looked up): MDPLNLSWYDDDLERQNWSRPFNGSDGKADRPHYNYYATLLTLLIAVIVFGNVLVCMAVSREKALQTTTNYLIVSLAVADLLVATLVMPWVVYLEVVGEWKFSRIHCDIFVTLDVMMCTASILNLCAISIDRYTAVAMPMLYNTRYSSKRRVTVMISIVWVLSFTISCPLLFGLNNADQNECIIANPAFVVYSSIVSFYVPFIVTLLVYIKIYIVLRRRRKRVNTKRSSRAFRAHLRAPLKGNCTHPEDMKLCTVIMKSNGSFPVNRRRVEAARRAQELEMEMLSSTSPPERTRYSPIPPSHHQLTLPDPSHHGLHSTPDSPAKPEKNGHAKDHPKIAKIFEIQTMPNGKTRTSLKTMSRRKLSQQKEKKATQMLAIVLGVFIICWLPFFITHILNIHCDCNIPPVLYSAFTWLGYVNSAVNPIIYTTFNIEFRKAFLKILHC
Chain of 5-hydroxytryptamine receptor 2A (Homo sapiens) (P28223 whole entry, looked up): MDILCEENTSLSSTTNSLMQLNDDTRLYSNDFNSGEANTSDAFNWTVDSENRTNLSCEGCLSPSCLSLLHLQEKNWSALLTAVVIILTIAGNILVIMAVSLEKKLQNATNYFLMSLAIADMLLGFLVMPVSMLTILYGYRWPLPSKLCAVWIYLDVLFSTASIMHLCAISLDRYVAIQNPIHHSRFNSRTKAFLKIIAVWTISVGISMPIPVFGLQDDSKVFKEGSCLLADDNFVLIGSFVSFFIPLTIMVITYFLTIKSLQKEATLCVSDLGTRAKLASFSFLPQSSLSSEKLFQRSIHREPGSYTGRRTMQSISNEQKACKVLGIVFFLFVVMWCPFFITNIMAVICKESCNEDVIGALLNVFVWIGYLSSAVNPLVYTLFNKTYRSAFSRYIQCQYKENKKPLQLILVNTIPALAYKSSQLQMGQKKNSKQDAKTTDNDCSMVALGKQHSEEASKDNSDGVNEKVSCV

CCN1CCN(c2cc(-c3ccc(F)cc3)c3c(n2)CCCCCC3)CC1
active: Potency [12] 31.7 nM | Potency [16] 32.6 nM
inactive: activity change, negative = cytotoxicity [1] -1.5% [at 19 µM] | activity, positive = activation [2] -2.3% [at 19 µM] | activity change [3] 17.8% [at 11.8 µM, hits give high values] | activation [4] 8.32% [at 15.8 µM] | activation [5] -0.133% [at 11.8 µM] | activation [6] -0.562% [at 13.5 µM] | activation [7] -1.02% [at 13.6 µM] | activity change, negative = cytotoxicity [8] 0.85% [at 13.5 µM] | activity change, negative = cytotoxicity [9] 1.98% [at 13.5 µM] | activation [10] -0.331% [at 13.5 µM] | activation [11] -5.11% [at 15.9 µM] | activation [13] 0.689% [at 19 µM] | activity change, negative = inhibition [14] 1.59% [at 18.9 µM] | activity change, negative = inhibition [15] -12.5% [at 19 µM]

CO[Si](CCCNc1ccccc1)(OC)OC
inactive: Potency [1] | Potency [2] | Potency [3] | outcome [4] | outcome [5] | Potency [6] | Potency [7] | Potency [8] | Potency [9] | Potency [10] | Potency [11] | Potency [12] | Potency [17] | Potency [13] | Potency [14] | Potency [18] | Potency [16]

Nc1ncnc(Nc2ccccc2)n1
inactive: Potency [1] | Potency [2] | Potency [3] | outcome [4] | outcome [5] | Potency [6] | Potency [7] | Potency [8] | Potency [9] | Potency [10] | Potency [11] | Potency [17] | Potency [13] | Potency [14] | Potency [15] | Potency [19] | Potency [16]

Cn1c(N)c(N=O)c(=O)n(C)c1=O
inactive: Potency [1] | Potency [2] | Potency [3] | outcome [4] | outcome [5] | Potency [6] | Potency [7] | Potency [8] | Potency [9] | Potency [10] | Potency [20] | Potency [11] | Potency [12] | Potency [15] | Potency [18] | Potency [16]

O=C(CCCN1CCC(O)(c2ccc(Br)cc2)CC1)c1ccc(F)cc1
active: Potency [16] 188 nM
inactive: Potency [1] | Potency [2] | Potency [3] | outcome [4] | outcome [5] | Potency [6] | Potency [7] | Potency [8] | Potency [9] | Potency [10] | Potency [17] | Potency [13] | Potency [14] | Potency [18]

CN(C)CCN(Cc1ccc(Cl)cc1)c1ccccn1
active: Potency [20] 8180 nM
inactive: Potency [1] | Potency [2] | Potency [3] | outcome [4] | outcome [5] | Potency [6] | Potency [7] | Potency [8] | Potency [9] | Potency [10] | Potency [11] | Potency [17] | Potency [13] | Potency [14] | Potency [15] | Potency [18] | Potency [16]

O=C(O)c1ccc2c(c1)nc(C(=O)NC1CCN(C3CC3)CC1)n2Cc1cc(-c2ccc(Cl)s2)on1
inactive: activity change, negative = cytotoxicity [1] 2.24% [at 19 µM] | activity, positive = activation [2] 2.61% [at 19 µM] | activity change [3] -0.0073% [at 11.8 µM, hits give high values] | activation [4] -0.617% [at 15.8 µM] | activation [5] 0.0965% [at 11.8 µM] | activation [6] -1.92% [at 13.5 µM] | activation [7] -2.62% [at 13.6 µM] | activity change, negative = cytotoxicity [8] 1.71% [at 13.5 µM] | activity change, negative = cytotoxicity [9] 10.9% [at 13.5 µM] | activation [10] -1.36% [at 13.5 µM] | activity, negative = inhibition [20] -29.3% [at 12.7 µM] | activity, negative = inhibition [12] -5% [at 12.6 µM] | activation [17] -0.218% [at 15.8 µM] | activity change, negative = inhibition [15] -20.8% [at 19 µM] | activation [18] 23% [at 19 µM] | activity change, negative = inhibition [16] -5.22% [at 18.9 µM]
